# The sample as a whole holds a higher share of hits than the screen did.
# Dicer processing: inhibitors of Dicer pre-microRNA processing, primary screen, biochemical, cat-ELCCA, chemiluminescence; Endoribonuclease Dicer (Homo sapiens), Q9UPY3; cat-ELCCA pre-miR-21 Dicer processing; stronger effect = higher value; z-score at 25 µM; hit rate 6% among 47,000; in the data active = z-score above about 3, passing the limit was not always enough;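 note: higher signal means more uncleaved substrate so more Dicer inhibition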
# Target sequence (Q9UPY3 whole entry, looked up): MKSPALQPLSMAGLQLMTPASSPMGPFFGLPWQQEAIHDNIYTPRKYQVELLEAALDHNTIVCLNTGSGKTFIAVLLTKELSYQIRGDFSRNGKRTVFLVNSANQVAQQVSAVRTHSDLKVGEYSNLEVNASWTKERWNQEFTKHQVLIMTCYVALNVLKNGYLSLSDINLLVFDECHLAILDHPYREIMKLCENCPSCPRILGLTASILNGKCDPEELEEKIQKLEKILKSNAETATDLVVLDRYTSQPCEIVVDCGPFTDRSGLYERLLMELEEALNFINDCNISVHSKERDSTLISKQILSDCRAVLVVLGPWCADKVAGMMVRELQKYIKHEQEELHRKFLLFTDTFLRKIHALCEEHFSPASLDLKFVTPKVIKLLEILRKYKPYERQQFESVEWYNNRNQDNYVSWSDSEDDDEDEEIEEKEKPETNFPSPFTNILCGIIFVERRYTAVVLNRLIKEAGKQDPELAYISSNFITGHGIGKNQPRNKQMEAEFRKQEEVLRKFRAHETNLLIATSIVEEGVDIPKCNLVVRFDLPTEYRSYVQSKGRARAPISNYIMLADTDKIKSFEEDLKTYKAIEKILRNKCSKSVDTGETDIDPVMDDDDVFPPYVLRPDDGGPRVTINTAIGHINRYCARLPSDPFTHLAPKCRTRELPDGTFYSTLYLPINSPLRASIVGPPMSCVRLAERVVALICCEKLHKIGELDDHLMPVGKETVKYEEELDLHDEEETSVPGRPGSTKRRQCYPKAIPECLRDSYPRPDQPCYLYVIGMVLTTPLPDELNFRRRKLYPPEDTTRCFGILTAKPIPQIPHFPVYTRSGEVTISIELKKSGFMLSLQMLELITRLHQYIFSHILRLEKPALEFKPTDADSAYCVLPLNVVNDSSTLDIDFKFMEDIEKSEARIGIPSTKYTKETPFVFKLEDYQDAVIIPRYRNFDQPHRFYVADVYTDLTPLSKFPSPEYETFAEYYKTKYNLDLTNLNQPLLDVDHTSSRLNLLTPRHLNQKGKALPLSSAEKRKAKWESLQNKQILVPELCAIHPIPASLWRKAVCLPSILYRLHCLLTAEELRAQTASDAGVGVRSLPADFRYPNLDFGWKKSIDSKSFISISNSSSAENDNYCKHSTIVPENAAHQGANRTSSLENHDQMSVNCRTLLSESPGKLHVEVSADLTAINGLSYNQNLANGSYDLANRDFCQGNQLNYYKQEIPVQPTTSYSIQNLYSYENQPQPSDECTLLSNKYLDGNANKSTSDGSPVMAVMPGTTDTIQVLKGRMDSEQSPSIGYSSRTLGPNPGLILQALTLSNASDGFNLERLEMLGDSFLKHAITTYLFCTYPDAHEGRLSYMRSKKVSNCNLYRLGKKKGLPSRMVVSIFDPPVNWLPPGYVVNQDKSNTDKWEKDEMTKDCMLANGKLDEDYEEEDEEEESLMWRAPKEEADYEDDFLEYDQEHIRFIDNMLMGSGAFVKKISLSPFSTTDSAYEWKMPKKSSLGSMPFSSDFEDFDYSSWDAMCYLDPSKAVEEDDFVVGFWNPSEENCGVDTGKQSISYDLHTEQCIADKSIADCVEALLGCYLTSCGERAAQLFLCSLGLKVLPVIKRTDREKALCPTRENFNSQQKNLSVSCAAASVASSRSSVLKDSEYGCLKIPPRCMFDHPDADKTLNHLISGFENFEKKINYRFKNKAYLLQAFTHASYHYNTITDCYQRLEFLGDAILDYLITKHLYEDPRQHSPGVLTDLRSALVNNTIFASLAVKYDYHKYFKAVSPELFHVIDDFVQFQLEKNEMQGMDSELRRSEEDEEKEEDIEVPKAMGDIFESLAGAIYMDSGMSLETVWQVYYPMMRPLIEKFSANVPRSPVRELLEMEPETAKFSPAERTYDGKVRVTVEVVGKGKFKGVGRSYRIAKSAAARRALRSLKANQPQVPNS
# Hits are given with their value; i = inactive.
SMILES,Dicer processing
COc1ccc(NC(=O)CSc2nnc3[nH]c(=O)cc(N)n23)cc1,i
COC(=O)c1sc(S(C)=O)c2c1CC(C)(C)CC2=O (configuration not stated),i
Cc1nn2c3ccccc3n(CCN3CCCCC3)c2nc1=O,3.1
COC(=O)CS(=O)(=O)c1nccn1C,i
O=c1[nH]c2c(cnn2-c2ccccc2)c(=O)n1-c1ccc(Cl)c(Cl)c1,i
Cc1cc(C)c2c(n1)sc1c(Oc3ccc(Cl)cc3)ncnc12,i
Cc1ccccc1S(=O)(=O)Nc1ccc2oc3c(c2c1)CCCC3,3.9
CC(C)(c1ccccc1)c1ccc(O)c(CN2CCOCC2)c1,i
Cc1ccc2occ(C3Nc4ccccc4NC4=C3C(=O)CC(c3ccccc3)C4)c(=O)c2c1 (configuration not stated),i
CCOC(=O)N1CCN(CC(O)COc2cc(C)cc(C)c2)CC1 (configuration not stated),i
Clc1ccc(-c2nnnn2-c2cnccn2)cc1,i
Cc1ccnc(Nc2nc(-c3ccc(F)cc3)cs2)c1,i
C(#Cc1ccccc1)CNCCc1c[nH]c2ccccc12,4.1
CCc1ccc2oc(-c3cc(N)ccc3Cl)nc2c1,4.5
O=C(O)C1CC1C(=O)Nc1ccc(Oc2ccc(Cl)cc2C2CCCCC2)nc1 (configuration not stated),i
O=C1CC(c2ccccc2)Oc2ccc(O)cc21 (configuration not stated),i
O=C(CS(=O)(=O)c1ccc(Br)cc1)c1ccccc1,3.82
O=C(O)CSC(CC(=O)c1ccc(Cl)cc1)c1ccccc1 (configuration not stated),i
O=C(Nc1cccc([N+](=O)[O-])c1)Nc1ccc(Sc2ccccc2)nc1Sc1ccccc1,i
Cc1cc(C)nc(-n2[nH]c3nccc(-c4ccc(Cl)cc4)c3c2=O)n1,i
O=C1c2ccccc2-c2c1c1ccccc1c(=O)n2Cc1ccc2c(c1)OCO2,3.1
Cc1nnc(SCC(=O)Nc2sc3c(c2C#N)CCCC3)s1,3.4
O=[N+]([O-])c1cccnc1Oc1ccc(OCc2ccccc2)cc1,i
Cc1nnc(N2C(=O)C(O)=C(C(=O)c3cccs3)C2c2ccc(F)cc2)s1 (configuration not stated),3.8
Cn1c(-c2ccc3c(c2)OCO3)cn2cc(-c3ccc(Cl)cc3)nc12,i
SMILES,Dicer processing
COc1cc(S(=O)(=O)Nc2ccccn2)ccc1Br,i
COc1ccc(C(=O)CC2(O)C(=O)N(Cc3ccccc3)c3ccc(Br)cc32)cc1OC (configuration not stated),i
CSC(=Nc1ccccc1F)N1CCCCC1,4.8
Cn1c(NCCCCCO)nc2c1c(=O)n(Cc1ccc(Cl)cc1Cl)c(=O)n2C,i
CC(C)(C)NC(=O)Cn1c(=O)oc2ccc(Cl)cc21,i
O=C(NCc1ccncc1)c1ccc([N+](=O)[O-])o1,i
Cn1c2c(c(=O)n(C)c1=O)CN(CCc1ccccc1)CN2,i
CCOC(=O)C1CCN(S(=O)(=O)c2ccc(Br)cc2)CC1,i
C#CCSc1nc(COC)cc(=O)[nH]1,i
CN(C)/C=C/C=c1/c(=O)c2cccc3cccc1c32,3.72
Cc1ccc(C(=O)/C=C/C=C/C=C/N(C)C)cc1,4.51
CCc1ccc2[nH]c(C)c(CN3CCN(C)CC3)c(=O)c2c1,i
FC(F)(F)c1cccc(Nc2ncnc3c2cnn3-c2ccccc2)c1,i
COCC(C)NC(=O)CSc1nc2c(c(C(F)(F)F)n1)CCc1ccccc1-2 (configuration not stated),i
CCCC(=O)N(c1ccc2oc(=O)sc2c1)S(=O)(=O)c1ccc(F)cc1,i
CC1(C)NC(=O)N(CC(O)CN(c2ccccc2)S(=O)(=O)c2ccccc2)C1=O (configuration not stated),i
COc1ccccc1N1C(=O)c2cccc3c(N4CCOCC4)ccc(c23)C1=O,i
CSc1scc(-c2cccc(Cl)c2)c1C#N,i
COc1ccc(C(Nc2cc(C)ccn2)c2ccc3cccnc3c2O)cc1OC (configuration not stated),11
N#Cc1ccc(OCC(F)(F)F)nc1,i
CS(=O)(=O)/C(C#N)=C/c1sccc1Cl,i
CSc1sc(C(=O)NNS(C)(=O)=O)c2c1C=CCC2,i
C(=N\Nc1ncnc2sc3c(c12)CCCC3)/c1ccc2c(c1)OCO2,i
Cc1ccc(S(=O)(=O)NNC(=S)Nc2cc(C(F)(F)F)cc(C(F)(F)F)c2)cc1,3.69
NC(=S)c1cc(Br)cc(Br)c1,i
SMILES,Dicer processing
CCn1cnc2cc(NCc3ccco3)ccc21,i
N/C(Cc1cc(C(F)(F)F)cc(C(F)(F)F)c1)=N\O,i
O=C(O)C1C2CC=CC2c2cc(Oc3ccccc3)cc3c2N1CC1CC=CC31 (configuration not stated),i
c1ccc(-c2nc3c4ccccc4ccn3c2CN2CCOCC2)cc1,i
CCOC(=O)Cn1c(=O)n(-c2ccc(Cl)cc2)c(=O)c2cc(-c3ccccc3)sc21,i
CCCOC(=O)CSC1=C(C#N)C(c2ccc(C(C)C)cc2)CC(=O)N1 (configuration not stated),i
CCCN1C(=O)C(O)(CC(=O)c2c(C)n[nH]c2C)c2ccccc21 (configuration not stated),i
COc1ccc(/C=C2\N=C(c3ccccc3)N(/N=C/c3ccc4c(c3)OCO4)C2=O)cc1,i
CC12CCC3c4ccc(O)cc4C=CC3C1CCC2=O (configuration not stated),i
CCc1cccc(CC)c1NC(=O)/C=C/C(=O)O,i
COC(=S)Nc1ccccc1Cl,i
COc1cc2nc3n(c2cc1OC)C(O)C=C(c1ccccc1)S3 (configuration not stated),i
CCCCCOC(=O)Cn1c(=O)oc2ccc(C)cc21,i
Cc1ccc(S(=O)(=O)c2c(C)cc(C)cc2C)cc1,i
COC(=O)c1sccc1Oc1ccc(C(F)(F)F)cc1NC(=O)NS(=O)(=O)c1ccc(C)cc1,i
CN(C)CCN1C(=O)C(=O)/C(=C(\O)c2ccc(F)cc2)C12C(=O)N(C)c1ccccc12 (configuration not stated),i
CCCn1c(CCC(=O)O)ccc1-c1cccs1,3.02
CCOc1cc(C2NC(C(=O)O)CS2)ccc1OCc1ccccc1Cl (configuration not stated),i
O=C(c1cnc2cc(-c3ccc(Cl)cc3)nn2c1)c1ccccc1O,i
O=C1CC(c2ccccc2)CC(O)=C1C=Nc1ccc(Cl)cc1 (configuration not stated),3
Cc1sc2c(c1C)C(=O)/C(=C\Nc1ncccn1)S(=O)(=O)N2C,i
CCOC(=O)c1nn(-c2ccc(C)cc2)cc1C#N,i
Nc1nc2ccc(Cc3nc4ccccc4o3)cc2s1,i
CCOC(=O)c1ccc(-n2c(C)c3c(OCC)cccc(=O)c3c2C)cc1,3.62
Cc1n(CC(=O)c2ccc(F)cc2)c2ccccc2[n+]1C,4.8
